Only some compounds are listed: those with a hit (about 21% of all), similar ones and a draw of the others.
Pf growth 96h – inhibits malaria parasite growth, 96 h | Potency, µM (highest dose often 28.7 µM), without a hit: at the highest dose activity change, negative = inhibition, most hits filed as inhibitors | 6.9% of 320,000 active | P. falciparum luciferase reporter growth, 96 h; also: potency is read from the fitted curve at half-maximal effect; % is scaled to controls: 0 for no effect and ±100 for the full control effect
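Parasite growth measured via integrated firefly luciferase reporter in P. falciparum. Infected erythrocytes at 2% hematocrit, 0.05% parasitemia final were treated 96 hours at 37 C under 5% CO2, and luminescence was read.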
Pf growth 48h – inhibits P. falciparum growth in the first generation, 48 h; P. falciparum luciferase growth in erythrocytes, 48 h; Potency, µM (titrated, usually from 28.7 µM), without a hit: at the top dose activity change, negative = inhibition, most hits filed as inhibitors; 5.9% of 310,000 active; also: potency is read from the fitted curve at half-maximal effect; % is scaled to controls: 0 for no effect and ±100 for the full control effect
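Luminescence readout; reporter = integrated firefly luciferase in P. falciparum. RBC culture at 2% hematocrit, 0.1% parasitemia final, 37 C/5% CO2; decreased signal taken as growth inhibition.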
NS1 inh – inhibitors of influenza NS1 protein function; 0.4% of 270,000 active; Potency, µM (doses to about 46.1 µM), without a hit: top-dose activity, positive = more growth; calls by dose curve; also: potency is read from the fitted curve at half-maximal effect; actives are rising curves; nearly all actives have a fitted effect of over 50% in size
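In this qHTS, NS1 from influenza A is expressed in budding yeast, where it slows growth. Cells are switched from glucose to 2% galactose medium (pH 6.0, -URA), treated with compound, and growth recovery is read at OD600.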
CHX counter – counter-screen hit for Shiga toxin inhibitors, cycloheximide | max response, % | AID 2314 | cell reporter, cycloheximide protein synthesis inhibition counterscreen | 12% of 300,000 active; in the data active = max response mostly above about 13%, no sharp cut-off; inactive = mostly below about 14%; also: read at 38.3 µM for the half of the compounds with a filed dose; 0% is about no effect
Sm TGR inh – S. mansoni TGR enzyme inhibition; AID 485364; Q962Y6; 3% of 360,000 active; Potency, µM (highest dose often 114 µM), inactives show top-dose activity change, negative = inhibition, most hits filed as inhibitors; purified TGR, DTNB reduction, TNB absorbance 405 nm; also: potency is read from the fitted curve at half-maximal effect; % is scaled to controls: 0 for no effect and ±100 for the full control effect; nearly all actives have a fitted effect of over 60% in size
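Kinetic colorimetric format: TGR-catalysed, NADPH-driven DTNB reduction monitored via TNB absorbance. Enzyme dispensed at 20 nM; compound exposure 15 min at room temperature before reaction start.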
Shiga toxin inh – inhibitors of Shiga toxin in Vero cells; Vero cells, Shiga toxin protein synthesis inhibition reporter; inhibition, % at 38.7 µM; 9.2% of 290,000 active; AID 2315; in the data active = inhibition mostly above about 28%, no sharp cut-off; inactive = mostly below about 43%; also: 0% is about no effect
Numbers without * were called inactive; i = inactive; ? = inconclusive; nt = no result shown. Unless noted, calls follow the shape of the dose curve; as a rule, active = well fitted curve in the direction sought with a large enough effect; inconclusive = small, poorly fitted or top-dose-only effect, or another doubt; inactive = no such curve, though single readings can be large; an effect the other way counts as inactive or inconclusive.

SMILES | Pf growth 96h | Pf growth 48h | NS1 inh | CHX counter | Sm TGR inh | Shiga toxin inh
O=C(c1ccc(-n2cncn2)c([N+](=O)[O-])c1)N1CCN(c2cccc(Cl)c2)CC1 | -25% | 4% | -47% | -3 | 0% | -13
CC(=O)CCc1oc2c([N+](=O)[O-])cccc2c1-c1ccc(C)o1 | 31% | -8% | -13% | 0 | 11µM* | -27
COc1ccc(C(=O)NC(=S)N2CCN(c3ccccc3OC)CC2)cc1OC | 41% | 0% | -2% | -1 | -7% | -9
COc1cc(CN2CCCC(C)C2)ccc1OCc1ccccc1 (configuration not stated) | -14% | 1% | -28% | 17* | -22% | 36*
CCOc1ccc(-n2nc3ccc(NC(=O)CC)cc3n2)cc1 | 70% | 49% | -2% | 31* | -30% | 55*
CCC(c1nnnn1C1CCCCC1)N(Cc1ccco1)Cc1cc2ccc(OC)cc2[nH]c1=O (configuration not stated) | -7% | 7.4µM* | -2% | -6 | 6% | -6
O=S(=O)(Nc1cccc(-c2ccc(N3CCCCCC3)nn2)c1)c1ccccc1Cl | ? | 26% | 12% | 34* | 3% | 58*
CN1CCN(c2ccc(NC(=O)c3sc4ccccc4c3Cl)cc2)CC1 | 22% | 138% | nt | 43* | 2% | 82*
CCOC(=O)c1ccc2c(c1)n(CCCS(=O)(=O)[O-])c(/C=C/c1ccc(Cl)cc1)[n+]2CC | ? | 9.3µM* | 1% | 7 | -15% | -1
Cc1ccc(C(=O)Nc2nc3ccccc3n2CCN2CCCC2)cc1 | nt | ? | 2% | 38* | -10% | 104*
CCOc1ccc2nc(NC(=O)c3cccnc3)sc2c1 | 39% | 56% | -7% | 75* | -3% | 122*
COc1ccc(C(=O)Oc2ccc(/C=N/NC(=O)c3ccccc3OC)cc2[N+](=O)[O-])cc1 | -2% | 11% | -3% | 0 | -2% | -5
COc1cc(NC(=O)[C@@H](NC(=O)c2ccco2)C(C)C)c(OC)cc1NC(=O)c1ccccc1 | ? | ? | nt | -2 | 8% | 15
Cc1ccc(CN2CCCC(CO)(Cc3ccccc3C)C2)s1 (configuration not stated) | ? | ? | -3% | 1 | 6% | -4
Cc1ncc(CO)c2c1Oc1nc(-c3ccccc3)nc(SCC(=O)N3CCOCC3)c1C2 | -19% | ? | 14% | -11 | 32µM* | -7
N#Cc1ccc(/C=N/N=C(N)N)cc1 | nt | ? | 4% | -3 | 22% | -16
O=C(NCC(c1cccs1)N1CCOCC1)c1cn(-c2ccccc2)nc1-c1ccc(Cl)cc1 (configuration not stated) | ? | ? | nt | nt | 8% | nt
Cc1cccc2nc(COc3ccc4ccccc4c3Br)cn12 | 193% | 330% | -38% | 46* | -18% | 48*
CN(C)C1C(=O)C(C(N)=O)=C(O)[C@@]2(O)C(=O)C3=C(O)c4c(O)ccc(Cl)c4[C@@H](O)C3C[C@@H]12 (some centres not stated) | nt | nt | 19% | nt | nt | nt
O=C(CNS(=O)(=O)c1cccs1)N1CCN(c2ccccc2F)CC1 | ? | 27% | 0% | 35* | 10% | 71*
O=C(CN1C(=O)COc2ccccc21)c1ccc(Cl)cc1 | 10µM* | -3% | -4% | -8 | -4% | -8
CSc1ccc(CNC(=O)C2CCCN(S(=O)(=O)N(C)c3ccc(F)cc3)C2)cc1 (configuration not stated) | nt | nt | nt | nt | -4% | nt
COC(=O)c1ccc(N2CCN(c3ccccc3)CC2)nc1 | 159% | 134% | -11% | 25* | 8% | 45*
O=C(CN1CCN(Cc2ccc(F)cc2)CC1)Nc1nc2ccccc2s1 | ? | -20% | 13% | -2 | -13% | -10
CN(C)/N=C/c1ccc(/C=N/NC(N)=S)o1 | -27% | 20% | nt | -1 | -5% | -4
COc1ccc(/C=C/C(=O)O/N=C(\N)c2cccnc2)cc1OC | ? | ? | -9% | 29* | -1% | 25
Cn1cccc1C(=O)OCc1csc(-c2ccccc2)n1 | i | 164% | -59% | 22* | -2% | 77*
O=C1c2ccccc2C(=O)N1/N=C/c1ccc(Oc2ccc([N+](=O)[O-])cn2)cc1 | 15% | 26% | 19% | 6 | 4% | 15
CC(C)CC(NC(N)=O)C(=O)OCC(=O)Nc1ccc(OC(F)F)cc1 (configuration not stated) | 30% | 17% | nt | 0 | 4% | -3
COC(=O)N/N=C(\C)c1ccc(OC(F)F)cc1 | 45% | 94% | nt | 35* | 11% | 80*
